Only some compounds are listed: those with a hit (about 1.4% of all), similar ones and a draw of the others.
IDE inh: human IDE inhibitors in live cells, primary screen, fluorescence polarization, HEK cells, FAbetaB substrate; Insulin-degrading enzyme (Homo sapiens), P14735; FAbetaB cleavage; inhibition, % at 5.59 µM; 0.41% of 320,000 active;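 active = percent inhibition above the average of all tested compounds plus 3 SD, set per screening campaign, cut at about 16% in these data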;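 note: IDE supplied by intact live HEK cells; FP after avidin binding of uncleaved biotin substrate so inhibition keeps polarization high; 0% = DMSO wells and 100% = 60 µM reference IDE inhibitor Ii1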
TPT1 inh: Candida albicans TPT1 enzyme inhibitors, primary screen, biochemical, fluorescence polarization | recombinant caTPT1, FP RNA substrate dephosphorylation | inhibition, % at 5 µM | tRNA 2'-phosphotransferase TPT1 (Candida albicans SC5314) | AID 1962, 2009 | 0.81% of 300,000 active;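 active = inhibition above the mean of all tested compounds plus 3 SD, set per screening campaign, cut at about 24% in these data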;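 note: plate controls were DMSO alone for no effect and ferristatin control at 100 nM for full effect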
IDE cell activ: human IDE activators in live cells, primary screen, fluorescence polarization, HEK cells, FAbeta-B substrate | Insulin-degrading enzyme (Homo sapiens), P14735 | FAbeta-B cleavage; 0% vehicle, 100% cell-free pure enzyme wells | activation, % at 5.96 µM | 0.073% of 340,000 active | AID 493087, 2011;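 active = activation above the mean of all tested compounds plus 3 SD, set per screening campaign, cut at about 17% in these data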
CRFBP-R2 agonist: agonists of CRF-BP/CRF-R2 complex, primary screen, cell-based, HEK293, calcium dye fluorescence, uHTS. CRF-binding protein / CRF receptor 2 complex (human). calcium dye fluorescence (FLIPR); percent of saturating CRF peptide response. activation, % at 13.2 µM. 0.46% of 350,000 active;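 active = activation of at least 50%, plus an integration ratio under a set limit after plate pattern correction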;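 note: plate controls were neutral control wells without compound for no effect and CRF at EC100 for full effect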
HNF4A DNA FP: change in binding of human HNF4A to DNA, primary screen, biochemical, fluorescence polarization, FITC-DNA. Hepatocyte nuclear factor 4-alpha (Homo sapiens), P41235. 0.3% of 360,000 active. AID 1224865, 2016. activity change, % at 10 µM. 1 h; in the data active = activity change above about 30%, passing the limit was not always enough
IDE inh confirm: human IDE inhibitors in live cells, confirmation, fluorescence polarization, HEK cells, FAbetaB substrate; FAbetaB cleavage; 51% of 1,200 active; inhibition, % at 5.59 µM; shares compounds with IDE inh; AID 435028, 2010;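 active = mean inhibition across triplicate wells above the cutoff set by the earlier primary insulin-degrading enzyme screen, cut at about 16% in these data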;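 note: 0% = DMSO wells and 100% = 60 µM reference IDE inhibitor Ii1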
HEK cytotox: cytotoxicity in HEK cells, cytotoxicity control for IDE inhibitor project, cell-based, luminescence; shares compounds with IDE inh; HEK293 cytotoxicity, ATP luminescence; inhibition, % at 5.59 µM; 28% of 1,200 active; AID 449730, 2010; in the data active = inhibition above about 22%;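 note: 0% = vehicle wells and 100% = reference cytotoxic drug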
* = called active by the depositor; nt = not tested or not shown.

SMILES	IDE inh	TPT1 inh	IDE cell activ	CRFBP-R2 agonist	HNF4A DNA FP	IDE inh confirm	HEK cytotox
COc1ccc(C(=O)OCC2CN2c2cccc([N+](=O)[O-])c2)cc1 (stereo not drawn)	nt	nt	nt	nt	2	nt	nt
CCOC(=O)c1c(C)n(Cc2ccccc2)c2ccc(OCC(O)CNC(C)(C)C)cc12 (stereo not drawn)	38*	-2	-19	1	3	19*	18
COc1ccc(-n2c(/C=C/c3ccc(O)cc3)nc3ccccc3c2=O)cc1	31*	8	-34	0	6	76*	15
NC(=O)C1CCN(/C=C2\C(=O)NC(=O)N(Cc3ccco3)C2=O)CC1	0	12	-5	-1	1	nt	nt
O=c1c2ccccc2nc(/C=C/c2ccc(O)cc2)n1-c1ccc(O)cc1	62*	10	-70	2	8	133*	21
CCOC(=O)[C@]12Cc3cc(C)ccc3[C@H]1N(Cc1ccccc1)C(=O)c1cc(F)c(F)cc12	nt	nt	nt	nt	1	nt	nt
Nc1c(Br)cc2c3c(cccc13)-c1ccccc1-2	nt	nt	nt	34	nt	nt	nt
O=c1[nH]c(=O)n(Cc2ccccc2)c(O)c1/C=N/NCCO	16*	24	nt	3	19	2	6
